Source: PubChem BioAssay AID2061304 (National Center for Advancing Translational Sciences (NCATS), 2025)
Results filed as inconclusive are left out. The source made the active and inactive calls. The call rests on the fitted dose curve; in most records, active means well fitted inhibition curve with a large enough effect; inconclusive means small, poorly fitted or top-dose-only effect; inactive means flat fitted curve, though single readings scatter. Square brackets hold non-standard residues; d marks the D form. Peptide text beside a SMILES is read from it. * marks the point of attachment. Dolaproine = CO[C@@H]([C@@H]1CCCN1)[C@@H](C)C(=O)O; Dil = CC[C@H](C)[C@H](NC)[C@@H](CC(=O)O)OC; NMe2Val = CC(C)[C@@H](C(=O)*)N(C)C; X1 = C[C@@H](N*)[C@@H](O)c1ccccc1; NMeV = CN[C@H](C(=O)O)C(C)C

Assay: Identification of antibody-drug conjugate (ADC) payloads which are substrates of ATP-binding cassette drug efflux transporters: ABCB1-HeLa-KB-8-5-11 cell line
Conditions: KB-8-5-11 (P-gp overexpressing HeLa) viability, CellTiter-Glo, 48 h
Description: Antibody-drug conjugates (ADCs) feature an antibody recognizing a specific protein joined to a potent toxic payload. Numerous antibody-drug conjugates have received FDA approval; however, clinical resistance arises. Resistance mechanisms include decreased expression or mutation of the antibody target, impaired payload release, or increased expression of ATP-binding cassette (ABC) efflux transporters associated with multidrug resistance. We therefore sought to characterize the interaction of ABC multidrug transporters with ADC payloads. We performed a high-throughput screen with 27 common ADC payloads using cells lines expressing ABC transporters P-glycoprotein (P-gp, encoded by ABCB1) or ABCG2 (encoded by ABCG2). Confirmatory assays were also performed using cells transfected to express P-gp, ABCG2, or MRP1 (encoded by ABCC1). Several commonly used ADC payloads were substrates of P-gp, including calicheamicin gamma1, monomethyl auristatin E, DM1, and DM4. All the pyrrolobenzodiazepines tested - SJG136, SGD-1882, SG2057, and SG3199 - were substrates of P-gp, ABCG2, and MRP1. […] These findings highlight the risk of transporter-mediated resistance with certain ADC payloads and underscore the importance of selecting payloads that evade ABC transporter recognition in future ADC development.
HEK-293 cells were transfected with empty vector (pcDNA) or vector containing the human ABCB1 (MDR-19), ABCG2 (R-5), or ABCC1 gene (MRP1) and were maintained in EMEM with 2 mg/mL G418 added to maintain transporter expression. The HeLa derivative KB-3-1 and the P-gp overexpressing KB-8-5-11 subline were maintained in DMEM; KB-8-5-11 additionally received 100 ng/mL colchicine. H460 parental cells were obtained from the Division of Cancer Treatment and Diagnosis Tumor Repository, National Cancer Institute at Frederick, MD and were cultured in RPMI. The ABCG2 expressing subline H460 MX20 was generated by selecting H460 cells in 20 nM mitoxantrone. Media in all cases was supplemented with 10% FBS and 1% penicillin-streptomycin. We explored 27 common ADC payloads, in two orthogonal, paired cell line sets-a drug selected and transfected set for each transporter--to identify substrates of the ABC transporters P-gp and ABCG2. Compounds were sourced from Levena Biopharma (San Diego, CA), Selleck Chem (Houston, TX), ChemieTek (Indianapolis, IN), or Microsource Discovery Systems (Gaylordsville, CT). Screening was performed as previously described. Briefly, cells were plated at a density of 500 cells/well in 1536 well plates with compounds added using a 1536-head pin tool (Kalypsys, San Diego CA). Cells were incubated with cytotoxic drugs and processed with CellTiter Glo reagent (Promega, Madison, WI) to determine viability after 48 hours. P-gp substrates were identified by comparing compound activity between paired sets of low-expressing (sensitive) and over-expressing (resistant) cell lines.
For COc1cc2cc(c1Cl)N(C)C(=O)C[C@H](OC(=O)[C@H](C)N(C)C(=O)CCS)[C@]1(C)OC1[C@H](C)C1C[C@@](O)(NC(=O)O1)[C@H](OC)/C=C/C=C(\C)C2 (some centres not stated), the Potency was 106 nM (active).
For CC[C@H](C)[C@@H]([C@@H](CC(=O)N1CCC[C@H]1[C@H](OC)[C@@H](C)C(=O)N[C@@H](Cc1ccccc1)C(=O)O)OC)N(C)C(=O)[C@@H](NC(=O)[C@H](C(C)C)N(C)C)C(C)C (NMe2Val-V[Dil][Dolaproine]F-OH), the Potency was 265 nM (active).
In the case of CC[C@H](C)[C@H](NC(=O)[C@H]1CCCCN1C)C(=O)N(C)[C@H](C[C@@H](OC(C)=O)c1nc(C(=O)O)cs1)C(C)C, the Potency is reported as 4200 nM (active).
With COc1cc2cc(C(=O)N3C[C@@H](CCl)c4c3cc(O)c3ccccc43)[nH]c2c(OC)c1OC the Potency was 1.3 nM (active).
With COc1cc2cc(c1Cl)N(C)C(=O)C[C@H](OC(=O)[C@H](C)N(C)C(=O)CCC(C)(C)S)[C@]1(C)OC1[C@H](C)C1C[C@@](O)(NC(=O)O1)[C@H](OC)/C=C/C=C(\C)C2 (some centres not stated) the Potency was 26.5 nM (active).
In the case of CC[C@@]1(O)C(=O)OCc2c1cc1n(c2=O)Cc2cc3ccccc3nc2-1, the Potency is reported as 334 nM (active).
In the case of CC[C@H](C)[C@@H]([C@@H](CC(=O)N1CCC[C@H]1[C@H](OC)[C@@H](C)C(=O)N[C@H](C)[C@@H](O)c1ccccc1)OC)N(C)C(=O)[C@@H](NC(=O)[C@H](C(C)C)N(C)C)C(C)C, the Potency is reported as 52.9 nM (active).
For COc1cccc2c1C(=O)c1c(O)c3c(c(O)c1C2=O)C[C@@](O)(C(=O)CO)CC3OC1CC(N2CCOC(OC)C2)C(O)C(C)O1 (some centres not stated), the Potency was 13.3 nM (active).
In the case of CC[C@H](C)[C@@H]1NC(=O)CNC(=O)[C@H]2Cc3c([nH]c4cc(O)ccc34)S(=O)C[C@H](NC(=O)CNC1=O)C(=O)N[C@@H](CC(N)=O)C(=O)N1C[C@H](O)C[C@H]1C(=O)N[C@@H]([C@@H](C)[C@@H](O)CO)C(=O)N2 (some centres not stated), the Potency is reported as 4720 nM (active).
In the case of CC[C@H](C)[C@@H]([C@@H](CC(=O)N1CCC[C@H]1[C@H](OC)[C@@H](C)C(=O)N[C@H](C)[C@@H](O)c1ccccc1)OC)N(C)C(=O)[C@@H](NC(=O)[C@@H](NC)C(C)C)C(C)C (H-[NMeV]V[Dil][Dolaproine]-X1), the Potency is reported as 211 nM (active).
In the case of CC[C@H](C)[C@H](NC(=O)[C@H]1CCCCN1C)C(=O)N(C)[C@H](C[C@@H](OC(C)=O)c1nc(C(=O)N[C@@H](Cc2ccccc2)C[C@H](C)C(=O)O)cs1)C(C)C, the Potency is reported as 10.6 nM (active).
For COc1cc2cc(c1Cl)N(C)C(=O)C[C@H](OC(=O)C(C)C)[C@]1(C)O[C@H]1[C@H](C)[C@@H]1C[C@@](O)(NC(=O)O1)[C@H](OC)C=CC=C(C)C2, the Potency was 4.7 nM (active).
